The values that follow come from PubChem BioAssay.

A number with no mark means an inactive call. The rule behind the calls is not given here.

In the test the target is Pantothenate synthetase (Mycobacterium tuberculosis (strain ATCC 25618 / H37Rv)) (UniProt P9WIL5). Description: Recombinant Mtb pantothenate synthetase (PanC) inhibitors, coupled enzyme, confirmatory (AID 375).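 Note: 0% = full reaction with vehicle and 100% = no enzyme background.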 The following applies: coupled enzyme assay; at 10 µM, hits give high values.
Chain of Pantothenate synthetase (Mycobacterium tuberculosis (strain ATCC 25618 / H37Rv)) (P9WIL5 whole entry, looked up): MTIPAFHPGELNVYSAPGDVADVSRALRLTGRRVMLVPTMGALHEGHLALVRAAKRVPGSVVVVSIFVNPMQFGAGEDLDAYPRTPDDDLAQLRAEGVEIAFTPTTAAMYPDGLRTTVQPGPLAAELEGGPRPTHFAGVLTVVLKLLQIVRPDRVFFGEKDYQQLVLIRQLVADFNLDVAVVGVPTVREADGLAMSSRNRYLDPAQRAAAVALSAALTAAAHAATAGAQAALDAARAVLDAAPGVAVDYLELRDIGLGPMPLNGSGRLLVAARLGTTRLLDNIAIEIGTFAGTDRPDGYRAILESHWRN
By inhibition is commonly meant the relative decrease from the control value, in per cent. For the compound `Clc1ccc(Cn2c(CN3CCCC3)nc3ccccc32)cc1`, the inhibition is 8%.
The result for `Cc1cccn2c(=O)c3cc(C(=O)N4CCCc5ccccc54)n(C)c3nc12` reads 0%.
For `Cc1nonc1NC(=O)c1ccccc1Br` the value was 1%; for `COc1ccc(-c2ccc(-c3noc(-c4ccccc4)n3)c(OC)n2)cc1`, 3%.
The result for `Cn1cnc2cc(NC(=O)c3ccc(Cl)cc3)ccc21` reads 0%; that for `CCOC(=O)c1[nH]c(=O)c2ccccc2c1O`, 0%.
Turning to `Cc1ccc(Cl)c(Nc2ccccc2C(=O)O)c1Cl`, the inhibition is 0%.
The result for `COc1ccc2c(c1)cc(C(=O)O)n2C` reads 6%; that for `COC(=O)Cc1cc(=O)[nH]c(Nc2nc3ccccc3o2)n1`, 0%; that for `CCOc1cc(-c2nc(-c3ccccc3OC)no2)cc(OCC)c1OCC`, 12%.
In the case of `CCOC(=O)C1(C)NC(c2ccc(OC)c(OC)c2)C2C(=O)N(CC)C(=O)C21` (stereo not drawn), the inhibition is 9%.
For `CN(C)c1ccc(C=Nc2ccc(N(C)C)cc2)cc1` the value was 0%; for `Cc1nnc(C)n1/N=C/c1cccc(Oc2ccccc2)c1`, 1%.
As for `Cc1cccc(NC(=O)c2cc(NC(=O)c3ccco3)ccc2N2CCCCC2)c1`, the inhibition is 2%.
For `O=C1CSC(=Nc2ccc(O)cc2)N1c1ccc(O)cc1` the value was 0%.
The result for `O=C(C1CCCN(S(=O)(=O)c2cccs2)C1)N1CCc2ccccc2C1` (stereo not drawn) reads 9%.
The result for `O=C(CN1C(=O)CC(c2ccccc2)=Nc2ccccc21)NCc1ccco1` reads 0%.
Turning to `c1coc(CN2CN=C(Nc3nc4ccccc4s3)NC2)c1`, the inhibition was 0%.
